The values that follow come from PubChem BioAssay AID1571 (National Center for Advancing Translational Sciences (NCATS), 2009).

The structures appear in SMILES notation. Inconclusive results are not listed. Entries that show only a call come without a potency. Active and inactive are the calls of the source. The call rests on the fitted dose curve; in most records, active means well fitted curve in the direction sought with a large enough effect; inconclusive means small, poorly fitted or top-dose-only effect, or effect the other way; inactive means flat fitted curve, though single readings scatter.

The nature of this assay: Total Fluorescence Confirmation Counterscreen for Inhibitors of the Interaction of Thyroid Hormone Receptor and Steroid Receptor Coregulator 2, Fluorescein Fluoroprobe. The note with it: TRbeta/SRC2-fluorescein mix, total fluorescence interference; series mostly up to 92.2 µM. An excerpt:
NIH Molecular Libraries Probe Production Network [MLPCN] NIH Chemical Genomics Center [NCGC] MLPCN Grant: DK058080 Assay Provider: R. Kip Guy, St. Jude Children's Research Hospital NCGC Assay Overview: Thyroid receptor (TR) regulates many homeostatic processes including basal metabolism, cardiovascular function, body weight, and lipid trafficking. TR modulators are potential therapeutics for obesity and hyperlipidemias but current thyroid analogs have undesirable side effects, particularly cardiac stimulation. To identify inhibitors that specifically prevent the interaction of TR with the steroid receptor coregulator 2 (SRC2), a fluorescence polarization assay was screened (Arnold et al., 2006). This assay detects interaction of the ligand-binding domain of human TRbeta with a fluorescein labeled SRC2 peptide, corresponding to a 20 amino acid region of the nuclear receptor interaction domain. Total fluorescence (555 nm excitation and 632 nm emission) was measured to identify potential fluorescent and light absorbing compounds. Such compounds may be artifacts that interfere with the fluorescence polarization assay. This assay is a confirmation assay for AID 1479. Arnold, L. A.; Estebanez-Perpina, E.; Togashi, M.; Shelat, A.; Ocasio, C. A.; McReynolds, A. C.; Nguyen, P.; Baxter, J. D.; Fletterick, R. J.; Webb, P.; Guy, R. K. A high-throughput screening method to identify small molecule inhibitors of thyroid hormone receptor coactivator binding. Sci STKE 2006, p 13.
NCGC Assay Protocol Summary: For screening, 5 uL/well 0.6 uM TRbeta and 20 nM SRC2 Fluorescein in protein buffer (20mM Tris hydrochloride, 100mM NaCl, 10% glycerol, 1mM EDTA, 0.01% NP-40, 1mM DTT, 1uM T3 and 5% DMSO) was dispensed into black solid 1536-well plates (Grenier) using a solenoid-based dispenser. Following transfer of 23 nL compound or DMSO vehicle by a pin tool, the plates were centrifuged 15 s at 1000 RPM and incubated 5 hr at ambient temperature. The plates were read by an Envision (Perkin Elmer) to detect fluorescence polarization of SRC2 Fluorescein (480 nm excitation and 535 nm emission). Data were normalized to unbound (all components except TRbeta) and bound SRC2 Fluorescein controls. Total fluorescence (TF) was calculated as follows: TF = S + 2P where S and P are fluorescence readings in the parallel and perpendicular channels, respectively. In this assay, we provide % activity data for each concentration as well as potencies for the active compounds.
A general note: A counterscreen serves to expose hits that act by an unwanted route or on another target.
As to `Nc1cc(-c2ccccc2)c[nH]c1=O`, the Potency was 39.8 µM [fluorescent] (active).
The same measure, in the same setting: as for `Cc1cccc(S(=O)(=O)c2cn(Cc3ccccc3)c3cc(N4CCC(C)CC4)c(F)cc3c2=O)c1`, the entry is “inactive”; as for `N#Cc1c(NC(=O)c2ccccc2Cl)n(Cc2ccccc2)c2nc3ccccc3nc12`, “inactive”.
For `CC1(C)C(N(O)C(=O)Nc2ccc(Cl)cc2)N(c2ccc(Cl)cc2)C(=O)N1CC(=O)NN` (stereo not given), the total fluorescence change, positive = fluorescent was 17.6% [at 11.6 µM] (inactive).
Regarding `Cn1c(=O)[nH]c2nnc(-c3ccc(Cl)c(Cl)c3)nc2c1=O`, the Potency entry was “inactive”.
In the case of `COC(=O)c1ccccc1-c1ccc(C(c2c(C)[nH][nH]c2=O)c2c(C)[nH][nH]c2=O)o1`, the total fluorescence change, positive = fluorescent was 15.2% [at 5.76 µM] (inactive).
Consider `Nc1cc(-c2ccncc2)c[nH]c1=O`, for which the Potency result is “inactive”.
Regarding `CC(=O)c1cccc(NC(=O)COC(=O)c2ccc(S(C)(=O)=O)c([N+](=O)[O-])c2)c1`, the total fluorescence change, positive = fluorescent is 9.6% [at 11.6 µM] (inactive).
With `COc1ccc(CN2C(=O)Cc3c2nc(N)c2c(N)nc(N4CCCCC4)c(C#N)c32)cc1`, the Potency result was “inactive”.
For `CC(NC(=O)Nc1ccc(O)cc1)(C(F)(F)F)C(F)(F)F`, the total fluorescence change, positive = fluorescent was 8.06% [at 11.6 µM] (inactive).
Turning to `CC(=O)NC1N=C(C)N(c2ccccc2)C1=O` (stereo not given), the Potency entry was “inactive”.
For `CCOc1ccc(NC(=O)C(c2ccccn2)N(C(=O)CCl)c2ccc(F)cc2)cc1` (stereo not given), the total fluorescence change, positive = fluorescent was 17.5% [at 5.76 µM] (inactive).
Same read-out and setting: as for `Cc1cc2c(NC(=O)Nc3ccccc3)cccc2nn1`, the figure is 9.99% [at 0.0112 µM] (inactive).
Consider `COc1ccccc1Nc1cc2ccccc2c(=O)[nH]1`, for which the Potency was 44.7 µM [fluorescent] (active).
Still for that read-out and setting: as for `Cc1c(C#N)c(O)n(CCO)c(=O)c1N=Nc1ccc2c(c1)COC2=O`, the entry is “inactive”.
On the same count and under the same terms, as for `O=C(O)[C@H]1CN(CCCP(=O)(O)O)CCN1`, the entry is “inactive”.
Still for that read-out and setting: as for `O=C(Nc1nc2ccc(Cl)cc2s1)c1ccc(N2CCCCC2)c([N+](=O)[O-])c1`, the entry is “inactive”.
Regarding `CCc1ccc2c(c1)c1nc(C)sc1n2CC`, the Potency result was “inactive”.
Same read-out and setting: to `CCOc1ccc(C2=Cc3cc(OC)c(OC)cc3C(=C(Cl)Cl)O2)cc1` belongs “inactive”; to `Cn1c(NNC(=O)c2c(F)cccc2F)cc(=O)n(C)c1=O`, “inactive”; to `CC1(C)CC(=O)C(N=Nc2cccc(S(=O)(=O)N3CCOCC3)c2)=C(O)C1`, “inactive”.
With `COc1ccc2c(c1)-c1nc(/N=C/c3c(O)ccc4ccccc34)sc1CC2`, the total fluorescence change, positive = fluorescent was 29.6% [at 5.76 µM] (inactive).
For the compound `COc1cc(/C=C(\C#N)C(=O)NCC2CCCO2)ccc1OCCC(C)C` (stereo not given), the Potency entry was “inactive”.
Consider `COc1ccc2ccc3c(c2c1)N=CC1(O3)N(C)c2ccccc2C1(C)C` (stereo not given), for which the total fluorescence change, positive = fluorescent is -5.71% [at 0.0112 µM] (inactive).
Same read-out and setting: to `COc1cc(NCCCC(C)N)c2ncccc2c1` (stereo not given) belongs -9.55% [at 11.6 µM] (inactive); to `Cn1c(CCN2CCCCC2)nc2cc(NS(=O)(=O)c3ccc(Cl)cc3)ccc21`, 13% [at 0.0112 µM] (inactive).
For `CN(C(=S)Nc1cccnc1)c1ccc(O)cc1`, the Potency result was “inactive”.
Turning to `CCCCCCN=CC1=C(O)CC(C)(C)CC1=O`, the total fluorescence change, positive = fluorescent is -5.99% [at 0.0112 µM] (inactive).
Take `C=CCSc1nnc2n(-c3ccccc3OC)c(=O)c3c4c(sc3n12)CCC4`: the Potency result was “inactive”.
As to `C=CCNC(=O)/C(C#N)=C\c1cc(Cl)c(OCC)c(OC)c1`, the Potency result is “inactive”.
On the same count and under the same terms, to `O=c1cc(C23CC4CC(CC(C4)C2)C3)[nH][nH]1` belongs “inactive”; to `COc1cc(NC(C)CCCN)c2ncccc2c1` (stereo not given), “inactive”.
Same read-out and setting: as for `CCOc1cc(C(c2c(C)[nH][nH]c2=O)c2c(C)[nH][nH]c2=O)ccc1OS(=O)(=O)c1ccc(C)cc1`, the entry is “inactive”; as for `CCC(NC(=O)Nc1ccc(O)cc1)(C(F)(F)F)C(F)(F)F`, “inactive”; as for `O=C(NNc1cc(N2CCOCC2)nc(N2CCOCC2)n1)c1ccc(Cl)c(Cl)c1`, “inactive”.
Regarding `C=CCNC(=O)/C(C#N)=C/c1c(C)nn(-c2ccc(Cl)cc2)c1Cl`, the Potency entry was “inactive”.
On the same count and under the same terms, as for `Cc1nnc(SCC(=O)Nc2ccc(N(C)C)cc2)[nH]c1=O`, the entry is “inactive”; as for `CCCc1cc(=O)[nH]c(=S)[nH]1`, “inactive”.
Same read-out and setting: to `Nc1cccnc1Sc1cc(Cl)c(Cl)cc1Cl` belongs “inactive”.
As to `Cc1cccc(Cn2c(C(=O)OC(C)C)cc3c2ccn3C)c1`, the total fluorescence change, positive = fluorescent was 8.18% [at 5.76 µM] (inactive).
